Holding throughout (details): compound concentration in added solution (µM; 5 µl added to 20 µl cells): 10; 18 h
The test system of test [1] is A431. The test is described as follows: LBPA endosome anti-LBPA integrated intensity (sum per cell), Z-score; higher = more LBPA staining. In a few lines: (§1)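 Four 20× images per well were taken of HeLa MZ or A431 cells that had been seeded at 3,500 per well in 20 µl onto 5 µl of 10 µM compound solution in duplicate 384-well imaging plates. Before imaging, cells were incubated 18 h, fixed in 4% PFA and stained with 6C4 anti-LBPA antibody, filipin, propidium iodide and CellTracker green. Values are Z-scores normalised in AcuityXpress from MetaXpress-derived per-cell integrated LBPA or filipin intensity, either whole-cell or within LBPA endosomes.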

For test [2], the system named is HeLa MZ. The test is described as above. In a few lines: as §1
The subject of test [3] is A431. As to the kind of experiment: whole-cell filipin (free cholesterol) integrated intensity, Z-score; higher = more cholesterol staining. The gist of the method:
as §1

Test [4] relates to HeLa MZ. Described as above. In a few lines: as §1
Test [5] relates to A431. The test is described as follows: filipin (cholesterol) integrated intensity within LBPA endosomes, Z-score; higher = more cholesterol in LBPA endosomes. In a few lines: as §1
Test [6] deals with HeLa MZ. The test is described as above. The gist of the method:
as §1

Counter-ions that a name gives are not always drawn.

For `C1N2CN3CN1CN(C2)C3` [Methenamine], the “LBPA endosome anti-LBPA integrated intensity (z-score)” value in the test with A431 [1] is -0.374; in the test with HeLa MZ [2], 0.113. The figures for the “whole-cell filipin (z-score)” value in the test with A431 [3] and with HeLa MZ [4] were -0.146 and 0.773, respectively. For the same compound, the “filipin (z-score)” value with A431 [5] is -0.379; in the test on HeLa MZ [6], -0.0431.
In the case of `N=C(N)NS(=O)(=O)c1ccc(N)cc1` [Sulfaguanidine], the entries for the “LBPA endosome anti-LBPA integrated intensity (z-score)” value in the test on A431 [1] and with HeLa MZ [2] were -0.422 and -1.14, respectively. For the same compound, the “whole-cell filipin (z-score)” value in the test on A431 [3] is -0.502; in the test on HeLa MZ [4], -0.128. Further, the entries for the “filipin (z-score)” value in the test on A431 [5] and with HeLa MZ [6] were -0.444 and -0.493, respectively.
For `CC[C@]12CCCN3CCc4c(n(c5ccccc45)C(=O)C1)[C@@H]32` [Eburnamonine (-)], the “LBPA endosome anti-LBPA integrated intensity (z-score)” value is -0.525 in the test with A431 [1] and -1.3 in the test with HeLa MZ [2]. Further, the “whole-cell filipin (z-score)” value was -0.836 with A431 [3] and -2.15 in the test on HeLa MZ [4]. For the same compound, the “filipin (z-score)” value with A431 [5] is -0.422; in the test with HeLa MZ [6], -0.458.
Consider `Cc1ncc(C[n+]2csc(CCO)c2C)c(N)n1` [Thiamine hydrochloride], for which the results for the “LBPA endosome anti-LBPA integrated intensity (z-score)” value with A431 [1] and in the test on HeLa MZ [2] were -0.398 and -0.0332, respectively. The “whole-cell filipin (z-score)” value with A431 [3] was 0.0289; with HeLa MZ [4], -0.0399. The “filipin (z-score)” value with A431 [5] was -0.382; in the test on HeLa MZ [6], -0.539.
Regarding `CC/C(=C(/CC)c1ccc(O)cc1)c1ccc(O)cc1` [Diethylstilbestrol], the “LBPA endosome anti-LBPA integrated intensity (z-score)” value with A431 [1] is -0.432; in the test with HeLa MZ [2], -0.702. The “whole-cell filipin (z-score)” value in the test with A431 [3] was -0.0535; with HeLa MZ [4] it was -0.813. In addition, the “filipin (z-score)” value in the test on A431 [5] is -0.37; with HeLa MZ [6], -0.493.
As for `CC[C@H](C)C(=O)O[C@H]1C[C@H](O)C=C2C=C[C@H](C)[C@H](CC[C@@H](O)C[C@@H](O)CC(=O)O)[C@H]21` [Pravastatin], the “LBPA endosome anti-LBPA integrated intensity (z-score)” value with A431 [1] is 1.48; in the test on HeLa MZ [2], 0.0503. Also, the “whole-cell filipin (z-score)” value in the test with A431 [3] was -0.289; in the test on HeLa MZ [4], -0.634. The “filipin (z-score)” value in the test on A431 [5] was 0.0167; in the test with HeLa MZ [6] it was -0.441.
For `C[C@@H]1[C@H](O)[C@@H](C)/C=C/C=C/C=C/C=C/C=C/C=C/C=C/[C@H](O[C@@H]2O[C@H](C)[C@@H](O)[C@H](N)[C@@H]2O)C[C@@H]2O[C@](O)(C[C@@H](O)C[C@@H](O)[C@H](O)CC[C@@H](O)C[C@@H](O)CC(=O)O[C@H]1C)C[C@H](O)[C@H]2C(=O)O` [Amphotericin B], the “LBPA endosome anti-LBPA integrated intensity (z-score)” value in the test with A431 [1] is 0.731; with HeLa MZ [2], -0.696. Besides, the “whole-cell filipin (z-score)” value with A431 [3] is -0.156; in the test with HeLa MZ [4], 0.222. For the same compound, the results for the “filipin (z-score)” value in the test on A431 [5] and in the test with HeLa MZ [6] were 0.0841 and -0.26, respectively.
In the case of `NCC[C@H](O)C(=O)N[C@@H]1C[C@H](N)[C@@H](O[C@H]2O[C@H](CN)[C@@H](O)[C@H](O)[C@H]2O)[C@H](O)[C@H]1O[C@H]1O[C@H](CO)[C@@H](O)[C@H](N)[C@H]1O` [Amikacin hydrate], the “LBPA endosome anti-LBPA integrated intensity (z-score)” value in the test on A431 [1] was -0.71; in the test on HeLa MZ [2], -0.821. Also, the figures for the “whole-cell filipin (z-score)” value in the test with A431 [3] and with HeLa MZ [4] were -1.06 and -0.44, respectively. Besides, the figures for the “filipin (z-score)” value with A431 [5] and in the test on HeLa MZ [6] were -0.672 and -0.666, respectively.
Take `C[N+](C)(CCOc1ccccc1)Cc1ccccc1.O=C([O-])c1cc2ccccc2cc1O` [Bephenium hydroxynaphthoate]: the “LBPA endosome anti-LBPA integrated intensity (z-score)” value in the test on A431 [1] is -0.418; with HeLa MZ [2], 0.146. In addition, the “whole-cell filipin (z-score)” value in the test on A431 [3] is -0.383; with HeLa MZ [4], -0.145. Further, the “filipin (z-score)” value in the test on A431 [5] is -0.456; in the test with HeLa MZ [6], -0.371.
With `COc1ccc(-c2cc(=O)c3c(O)cc(O[C@@H]4O[C@H](CO[C@@H]5O[C@@H](C)[C@H](O)[C@@H](O)[C@H]5O)[C@@H](O)[C@H](O)[C@H]4O)cc3o2)cc1O` [Diosmin], the “LBPA endosome anti-LBPA integrated intensity (z-score)” value in the test with A431 [1] was -0.501; with HeLa MZ [2], -0.4. Besides, the “whole-cell filipin (z-score)” value in the test on A431 [3] is -0.678; in the test on HeLa MZ [4], -0.378. In addition, the “filipin (z-score)” value in the test with A431 [5] is -0.518; in the test on HeLa MZ [6] it was -0.715.
As for `Cc1cc(-c2ccccc2)nnc1NCCN1CCOCC1` [Minaprine dihydrochloride], the “LBPA endosome anti-LBPA integrated intensity (z-score)” value with A431 [1] is -0.498; with HeLa MZ [2], -0.183. Moreover, the “whole-cell filipin (z-score)” value in the test with A431 [3] was -0.925; in the test with HeLa MZ [4], -0.799. Further, the “filipin (z-score)” value was -0.593 in the test on A431 [5] and -0.625 in the test with HeLa MZ [6].

Values taken from the supplement of paper PMC6607015.
